Assay outcomes: PubChem BioAssay, The Scripps Research Institute Molecular Screening Center
hgDAF-12 ag = activates the H. glycines DAF-12 receptor ligand-binding domain. HEK293 GAL4-hgDAF12 UAS-luciferase reporter, agonist luminescence; normalized to butyrate control. activation, % at 6.8 µM. 1.8% of 370,000 active. AID 687014;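 active = activation above a cutoff set at the mean of all screened compounds plus 3 SD, cut at about 10% in these data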;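 note: 0% = DMSO wells and 100% = sodium butyrate wells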
hcDAF-12 act = activators of H. contortus DAF-12 nuclear receptor | HEK293 hcDAF-12 lit1-tk-luc reporter, luminescence; 0% DMSO, 100% Δ7-dafachronic acid | activation, % at 6.8 µM | 1.4% of 370,000 active | AID 652067;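 active = activation above the mean of all tested compounds plus 3 SD, cut at about 5.5% in these data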;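 note: 100% = response to 3 µM Δ7-dafachronic acid high control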
DAX1 inh-1 = inhibits human nuclear receptor DAX1. P51843. HEK293 Gal4-DAX1 luciferase reporter, luminescence. inhibition, % at 6.75 µM. 0.99% of 340,000 active;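 active = inhibition above the mean over all tested compounds plus 3 SD, cut at about 4.2% in these data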;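 note: 0% = DAX1-transfected cells with DMSO and 100% = empty-vector control cells with DMSO; inhibition shows as a rise in luminescence from relieved DAX1 repression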
Target sequence (P51843 207-470 limits assumed): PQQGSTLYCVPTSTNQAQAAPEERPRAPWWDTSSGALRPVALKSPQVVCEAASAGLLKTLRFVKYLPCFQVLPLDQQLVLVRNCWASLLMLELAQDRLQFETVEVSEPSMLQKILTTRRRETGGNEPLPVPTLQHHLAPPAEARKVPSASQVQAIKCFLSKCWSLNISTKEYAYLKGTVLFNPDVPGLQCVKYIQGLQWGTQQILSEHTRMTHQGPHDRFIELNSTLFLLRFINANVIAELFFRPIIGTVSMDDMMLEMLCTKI
ssDAF12 agonist = activators of S. stercoralis DAF-12 nuclear receptor; HEK293 ssDAF-12/GRIP1 lit1-tk-luc reporter, luminescence; % of 3 µM dafachronic acid response; activation, % at 6.8 µM; 1% of 370,000 active;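 active = activation above the mean over all tested compounds plus 3 SD, cut at about 0.9% in these data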;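 note: 0% = DMSO-only wells and 100% = 3 µM delta7-dafachronic acid wells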
AHR act = activators of human aryl hydrocarbon receptor. AHR-responsive luciferase reporter cells, luminescence. activation, % at 5 µM. 2.5% of 320,000 active; in the data active = activation above about 47%;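 note: 0% = vehicle wells and 100% = reference agonist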
DAX1 inh-2 = inhibitors of DAX1 repression of SF-1 activated StAR promoter | 1.1% of 370,000 active | HEK293T StAR-luciferase reporter, SF-1/DAX-1 repression relief | AID 652010 | inhibition, % at 6.8 µM;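 active = inhibition above the mean over all tested compounds plus 3 SD, cut at about 3.6% in these data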;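 note: 0% = DAX-1 cells with DMSO and 100% = cells lacking DAX-1 with DMSO; higher inhibition means more luminescence from relief of DAX-1 repression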
Active calls of the source: *; nt = not tested or not shown. Compounds with a hit are over-represented: about 5.7% of the library has one in this group of screens.

SMILES	hgDAF-12 ag	hcDAF-12 act	DAX1 inh-1	ssDAF12 agonist	AHR act	DAX1 inh-2
O=S(=O)(c1ccc(-c2csc(-c3cccnc3)n2)cc1)N1CCCC1	0.2	-2.1	-0.9	-1.5	0.0	-1.4
CCc1nnc(N2C(=O)c3cccc4cccc(c34)C2=O)s1	0.1	1.8	0.1	0.5	75.5*	1.1
CC(C)C[C@H]1CN(CCCC[C@H]2CNC(=O)C(=O)N2CCc2ccccc2)C(=O)C(=O)N1CC1CCCCC1	3.4	-0.7	nt	-0.9	nt	0.5
O=C(NN=C1CCCCCCC1)c1ccc(F)cc1	4.6	0.3	0.4	-0.8	8.5	0.7
CCOC(=O)CN1CCC(C2(c3cc4ccccc4[nH]3)OCCO2)CC1	-0.7	-0.5	-0.2	-0.3	nt	0.1
CCC(C(=O)O)n1c(C(F)(F)F)nc2ccccc21 (centres undefined)	0.5	-1.0	2.5	-1.2	1.1	0.1
O=C(CSC(=S)N1CCOCC1)Nc1nc(-c2ccccc2)c(-c2ccccc2)o1	0.5	-0.4	5.6*	-1.3	4.2	0.8
O=C(c1cnn(-c2ccccc2)c1)c1cc(F)ccc1O	7.0	3.5	2.9	-0.3	19.4	1.1
Cc1cc(NC(=O)CSc2nnc(-c3ccncc3)n2C)n(-c2ccccc2)n1	-1.4	-1.1	6.0*	-1.5	1.2	0.4
COc1ccc2nc(NC(=O)c3ccccc3C(=O)O)sc2c1	2.8	5.7*	-0.5	0.0	15.2	0.6
Cc1nc(C(F)(F)F)nc(Nc2ccc(Br)cc2)c1C#N	2.3	2.2	1.9	-0.4	51.4*	-0.3
COc1cc(/C=C2/C(=N)N3N=C(CC(=O)N4CCOCC4)SC3=NC2=O)ccc1OCc1ccc(F)cc1	9.3	3.2	0.6	0.0	1.4	3.8*
CC(Cc1ccccc1)=NNc1ccc([N+](=O)[O-])cc1[N+](=O)[O-]	2.7	0.1	-0.7	2.4*	nt	0.5
CCn1c(O)c(/C=C2\C=Nc3ccccc32)sc1=Nc1ccc(C)cc1	1.3	-1.4	0.4	-1.9	-0.1	0.3
Cc1ccc(N2C(=O)[C@@H]3[C@H](C2=O)[C@H]2C=CC=NN2[C@@H]3C(=O)Nc2ccccc2)cc1	1.6	2.9	-2.4	1.2*	9.8	0.4
Cc1c(NS(=O)(=O)c2cc(C(=O)NCc3cccnc3)cc(Cl)c2Cl)c(=O)n(-c2ccccc2)n1C	-1.8	-1.1	-2.2	-0.4	59.6*	-0.2
CC(=O)Nc1ccc(S(=O)(=O)N2CCN(C(=O)c3cccnc3)CC2)cc1	0.8	-1.3	-0.2	-1.5	-2.5	-0.8
O=C(Nc1ccc(Nc2ccccc2)cc1)c1ccco1	9.7	2.8	3.8	-0.3	-3.8	1.1
Cc1ccc(N/C(=C\C(=O)c2ccccc2)C(=O)O)cc1	10.5*	3.0	1.4	1.1*	2.0	4.3*
O=C(O)c1ccc(/C=N/Nc2cccc(C(F)(F)F)c2)cc1	3.1	1.0	0.5	-0.9	14.2	4.3*
Cc1cc(C(=O)NC(=S)Nc2ccccc2N2CCCC2)ccc1[N+](=O)[O-]	7.5	-1.2	1.5	0.7	49.7*	0.2
Cc1ccc(N(CC(=O)NCC2CCCO2)C(=O)Cn2nnc(-c3cccs3)n2)cc1 (centres undefined)	11.6*	5.6*	-1.2	1.1*	0.1	2.7
S=c1[nH]cnc2sc(Nc3ccccc3)nc12	4.9	5.8*	0.7	0.2	nt	0.2
OC(c1ccccc1)c1nc(-c2ccc3c(c2)OCO3)cs1 (centres undefined)	13.2*	1.3	nt	-0.8	nt	2.1
CC(C)C1C(=O)N(Cc2cn(CCC3OCCO3)nn2)CCS(=O)(=O)N1Cc1ccc(-c2ccc(F)cc2Cl)cc1 (centres undefined)	-4.1	-0.6	nt	-2.0	nt	-0.9
SMILES	hgDAF-12 ag	hcDAF-12 act	DAX1 inh-1	ssDAF12 agonist	AHR act	DAX1 inh-2
O=C(COC(=O)c1ccncc1)c1ccc(Br)cc1	-1.8	1.0	4.6*	-0.7	1.6	0.8
CN(C1CCCCC1)S(=O)(=O)c1ccc(S(=O)(=O)N(CC(=O)Nc2ccccc2)C2CC2)cc1	-3.2	-0.5	-0.7	-1.3	0.2	0.7
COc1ccc(C(C)=O)cc1CSc1ccc(S(=O)(=O)N2CCOCC2)cn1	-0.9	-3.4	0.9	-1.1	0.3	-0.8
CCOC(=O)C1(C)CCN1C(=O)c1cncc(Br)c1 (centres undefined)	-2.4	-0.1	nt	-1.4	nt	0.0
C=C(C)CN(CC)C(=O)CSc1nc2ncc(Cl)cc2[nH]1	-0.9	-0.2	-1.3	-0.4	68.8*	-0.1
Cc1cc(C(=O)CSc2cccc[n+]2[O-])c(C)n1-c1ccc(Br)cc1	nt	nt	nt	nt	18.5	nt
Fc1ccc(-n2c(-c3ccc4ccccc4n3)n[nH]c2=S)cc1	1.3	2.2	6.3*	0.1	7.1	-0.3
COc1ccc(-c2ccc(CN3C(C)C(=O)N(Cc4cn(CCC5OCCO5)nn4)CCS3(=O)=O)cc2)cc1OC (centres undefined)	-3.7	-2.4	0.1	-1.3	nt	-1.2
Cc1ccc(NCC(=O)N/N=C\c2cccc(O)c2)cc1	1.0	0.6	-1.4	-0.5	65.1*	1.0
O=c1cc(N2CCc3ccccc32)[nH]c(=O)n1-c1ccc(Br)cc1	-0.9	5.8*	-0.6	-0.9	14.4	1.3
Cc1[nH]c2ccc(C(=O)Nc3ccncc3)cc2c1C	-1.2	-3.0	-1.4	-1.7	-0.2	-0.5
CC(=O)CSc1nsc(SCC(C)=O)c1C#N	2.6	1.8	-0.2	0.0	23.1	-0.4
Cc1ccc(NC(=O)Nc2ccon2)cc1	4.0	0.1	-0.2	0.5	nt	1.8
Cc1cc(C)n2c(NC3CCCCC3)c(CC(C)C)nc2n1	-1.1	-0.3	nt	-0.5	nt	0.5
CSc1sc(C(=O)NN)c2c1C1(CCC2)SCCS1	1.0	0.8	5.8*	-0.7	31.6	0.0
Cc1ccc(Nc2nc(N)nc(CSc3nccn3C)n2)cc1	11.1*	5.1	0.8	0.9*	12.2	3.3
CC(C)=NOC(=O)c1c(C)noc1-c1snnc1C	-1.8	-1.1	0.6	-1.6	0.4	-0.4
COC(C(=O)N/N=C(\C)c1ccc(C)cc1)c1ccccc1 (centres undefined)	-1.4	-0.7	-1.2	-1.6	nt	-0.6
Cc1ccc(CNC(=O)C2c3ccccc3C(=O)N3CCc4ccccc4C23)o1 (centres undefined)	1.3	0.7	-0.2	-0.3	115.0*	0.4
N#Cc1cc(-c2ccccc2)nn1-c1ccccc1	3.6	1.4	-1.5	-0.8	68.1*	0.5
Cc1c(C(=O)Nc2cccc(F)c2)cnn1-c1ccccc1	10.4*	4.8	3.2	1.6*	-1.7	1.9
Cc1cccc(N2CCN(C(=O)c3cc4c(=O)n(C)c5ccccc5c4n3C)CC2C)c1 (centres undefined)	nt	nt	nt	nt	67.9*	nt
CCSc1nnc(NC(=O)c2ccccc2C)s1	12.9*	1.9	3.5	-1.3	2.0	4.4*
